Measurements: ChEMBL document CHEMBL3988442, “University of Dundee, Small-Polar-MMV Screening Library” (2021)

target: T1, Tyrosyl-tRNA synthetase, putative (Trypanosoma cruzi (strain CL Brener)) (UniProt Q4DSP6); experiment: Trypanosoma cruzi tyrosyl tRNA synthetase (TcYRS) _High Tyrosine SOP; assay type: functional; design: scale not given: in the data most compounds retested in dose-response had high values; conditions: 30 µM
T1 sequence (whole entry): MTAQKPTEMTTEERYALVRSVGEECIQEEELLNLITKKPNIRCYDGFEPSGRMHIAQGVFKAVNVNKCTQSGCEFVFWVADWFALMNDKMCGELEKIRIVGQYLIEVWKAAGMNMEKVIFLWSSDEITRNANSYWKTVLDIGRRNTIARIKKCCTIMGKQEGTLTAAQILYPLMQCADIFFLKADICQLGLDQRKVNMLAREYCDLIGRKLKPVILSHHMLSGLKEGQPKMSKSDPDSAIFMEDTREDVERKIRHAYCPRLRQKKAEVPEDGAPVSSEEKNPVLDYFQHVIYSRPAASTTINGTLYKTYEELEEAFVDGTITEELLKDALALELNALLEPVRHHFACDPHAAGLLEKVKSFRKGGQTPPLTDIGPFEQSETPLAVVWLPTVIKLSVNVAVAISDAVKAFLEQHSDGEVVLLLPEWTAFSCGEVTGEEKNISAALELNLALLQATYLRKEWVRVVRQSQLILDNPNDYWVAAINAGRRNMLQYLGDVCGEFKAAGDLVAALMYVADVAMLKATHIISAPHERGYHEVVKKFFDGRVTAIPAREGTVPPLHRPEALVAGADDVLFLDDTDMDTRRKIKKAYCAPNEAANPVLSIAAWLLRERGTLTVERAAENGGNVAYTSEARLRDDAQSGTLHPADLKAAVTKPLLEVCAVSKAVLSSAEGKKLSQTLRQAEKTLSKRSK

| Compound | Percent Effect |
| --- | --- |
| CC(C(=O)Nc1ccc(N2CCCC2)nc1)n1ccnc1 (stereo not given) | 5.42% |
| O=C1N(Cc2ccccc2F)CCCC12CCN(C1CCSCC1)C2 (stereo not given) | 8.2% |
| Cn1cc(CN2CC3(CCN(C(=O)c4ccoc4)C3)C2)cn1 | -1.04% |
| CCOC(=O)NC(CNC(=O)CCc1ccccn1)CC(C)C (stereo not given) | -5.38% |
| Cc1ccc(C2CSCCN2C(=O)C2=CCCC2)o1 (stereo not given) | 1.07% |
| Cc1nc(Nc2nccs2)cc(C2CCCN2C2CCOCC2)n1 (stereo not given) | 6.45% |
| COCc1cn([C@@H]2c3ccccc3C3(CCNCC3)[C@H]2O)nn1 | 4.21% |
| N#Cc1ccc(F)c(CN2CCCC2Cn2cnc3ccccc32)c1 (stereo not given) | 1.98% |
| O=C(CCCc1ncc(-c2ccccc2)o1)N1CCN(CCO)CC1 | 4.43% |
| CCn1cnnc1CNC(=O)N(C)Cc1ccc2c(c1)OCCO2 | 9.36% |
| COCCNC(=O)C(C)n1cc(Br)cn1 (stereo not given) | 9.68% |
| CCn1nc(CC(C)C)cc1C(=O)N1C[C@H](O)[C@@H](N2CCCCC2)C1 | 2.73% |
| O=C(CN1CCC(c2ccnn2CCO)CC1)NCc1cccs1 | 8.37% |
| CCOc1ccc(CC(=O)N2CCN(c3nccn3C)CC2)cc1 | 4.23% |
| O=C(C1CC1)N1CCCC1C1CCN(Cc2ccccc2)CC1 (stereo not given) | 4.25% |
| Cc1nc(C)n(CC2CN(c3ccc(C#N)cn3)CCO2)n1 (stereo not given) | 6.4% |
| COc1cc(N2C[C@@H]3COC[C@]3(COCc3cccc(C)n3)C2)ncn1 | 1.08% |
| COCCN1CCC2(CC1)CC(COC)N(c1ncccn1)C2 (stereo not given) | 3.23% |
| O=C(CCOCc1ccccc1)N1CCCC1c1noc(C2CC2)n1 (stereo not given) | -23.1% |
| CS(=O)(=O)NCC1CCCN(Cc2ccc(F)c3cccnc23)C1 (stereo not given) | 5.38% |

| Compound | Percent Effect |
| --- | --- |
| O=C(NC[C@]12COC[C@H]1CN(Cc1nccs1)C2)c1ccccc1 | 2.12% |
| CCc1cnc(CNc2ccc(C(=O)N3CCCC(C)C3)cc2C)o1 (stereo not given) | -0.971% |
| Cc1cc(C[C@@H]2COC[C@@H]2NC(=O)CN2CCCC2)on1 | 5.38% |
| Fc1cccc(Oc2ccc(CNCC3CNc4ccnn4C3)cn2)c1 (stereo not given) | 37.9% |
| Cn1cccc1C(=O)N1CCN(Cc2ccncc2)c2ncccc2C1 | 8.33% |
| CC(=O)Nc1nc(C(=O)N2CCCC(n3ccnc3)C2)cs1 (stereo not given) | 2.46% |
| CN(C)C1CCN(C(=O)NCc2ccc(Cn3cncn3)cc2)CC1 | 5.82% |
| NC(=O)CN1CCCN(C(=O)c2ccn(-c3cccc(F)c3)n2)CC1 | -1.05% |
| COCCCC1(CO)CCCN(CCS(C)(=O)=O)C1 (stereo not given) | 2.15% |
| CC1CCCCN1c1nc2c(c(=O)[nH]1)CCN(Cc1cccnc1)C2 (stereo not given) | 3.23% |
| Cc1cc(CC(=O)N(CC2CN(C)CCO2)c2nccs2)no1 (stereo not given) | 0% |
| CC(C)NC(=O)N1CCN(S(=O)(=O)C2CC2)CC2(CC(=O)N(C)C2)C1 (stereo not given) | 1.06% |
| CCCNC(=O)N1CCN(Cc2cc(C)no2)CC1 | 8.37% |
| O=C(COCc1ccccc1Cl)N1CCCC(n2cccn2)C1 (stereo not given) | 2.86% |
| O=C(CN1CCCCC1Cn1cccn1)NC1CCN(C2CC2)CC1 (stereo not given) | 0.529% |
| COCC1CC2(CCN(C(=O)c3cc(C)oc3C)CC2)CN1C(C)C (stereo not given) | 8.91% |
| CCCN(CC(=O)NC)C(=O)c1ccc(-c2ccsc2)nc1C | 7.37% |
| COCCN1C[C@H]2CC[C@@]3(N=C(C)N(CC4CC4)C3=O)[C@H]2C1 | 6.93% |
| CCO[C@@H]1CC[C@H]2[C@H]1OCCN2C(=O)C1CCOCC1 | 10.9% |
| O=C(c1cccnc1-n1cccn1)N1CCN(CC2CC2)CC1 | 4.76% |
